Assay results reported in PubChem BioAssay (Tox21).
Records with an inconclusive call do not appear. Activity calls are given as the source filed them. The call rests on the fitted dose curve; in most records, active means well fitted curve in the direction sought with a large enough effect in the repeat runs; inconclusive means weak or mixed curves; inactive means no such curve, though single readings can be large; an effect the other way counts as inactive or inconclusive.

Assays:
[1] = qHTS RealTime-Glo MT Cell Viability Assay in HepG2 cells - 24 hour (AID 1224867); further: nearly all actives have a fitted effect of over 50% in size
In short: (§1)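 Luminescence read-out: viable HepG2 cells reduce a prosubstrate to a NanoLuc substrate, giving a signal proportional to live cell number. Reads taken at 0, 8, 16, 24, 32 and 40 h of compound exposure at 37 C.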

[2] = qHTS RealTime-Glo MT Cell Viability Assay in HEK293 cells - 32 hour (AID 1224868); further: top concentration of the series differs between compounds; nearly all actives have a fitted effect of over 50% in size
In short: (§2)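 Nonlytic real-time viability readout: viable cells convert prosubstrate to NanoLuc substrate, giving luminescence proportional to live cell number. HEK293, 600 cells/well, compound added after 5 h, continuous culture at 37 C.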

[3] = A CellTox Green Cytotoxicity Assay to monitor cytotoxicity in HEK293 cells - 0 hour (AID 1224869); further: nearly all actives have a fitted effect of over 50% in size
In short: (§3)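 HEK293 cells premixed with CellTox Green dye were seeded at 600 cells/well and left 5 h at 37 C/5% CO2 before pin transfer of 23 nL compound in DMSO. Fluorescence from dye bound to dead-cell DNA was read during 40 h treatment.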

[4] = qHTS RealTime-Glo MT Cell Viability Assay in HepG2 cells - 40 hour (AID 1224870); further: nearly all actives have a fitted effect of over 50% in size
In short: (§4)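 HepG2 cells mixed with RealTime-Glo MT reagents (NanoLuc plus cell-permeant prosubstrate) were seeded at 600 cells/well, incubated 5 h at 37 C/5% CO2, then pinned with compounds in DMSO; nonlytic luminescence tracked viability during 40 h treatment.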

[5] = A CellTox Green Cytotoxicity Assay to monitor cytotoxicity in HEK293 cells - 40 hour (AID 1224871); further: nearly all actives have a fitted effect of over 45% in size
In short: as §3

[6] = qHTS RealTime-Glo MT Cell Viability Assay in HEK293 cells - 16 hour (AID 1224872)
In short: as §2

[7] = qHTS RealTime-Glo MT Cell Viability Assay in HepG2 cells - 8 hour (AID 1224873); further: nearly all actives have a fitted effect of over 55% in size
In short: as §4

[8] = qHTS RealTime-Glo MT Cell Viability Assay in HEK293 cells - 40 hour (AID 1224874); conditions: RealTime-Glo luminescence; max response: stronger effect = lower value; further: nearly all actives have a fitted effect of over 50% in size
In short: (§5)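 HEK293 cells mixed with RealTime-Glo reagents (NanoLuc plus cell-permeant prosubstrate) at 600 cells/well, preincubated 5 h at 37 C/5% CO2, then given 23 nL compound in DMSO. Nonlytic luminescence from viable cells was read at 0, 8, 16, 24, 32 and 40 h.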

[9] = A CellTox Green Cytotoxicity Assay to monitor cytotoxicity in HEK293 cells - 24 hour (AID 1224875); further: series mostly up to about 77 µM; nearly all actives have a fitted effect of over 45% in size
In short: as §3

[10] = A CellTox Green Cytotoxicity Assay to monitor cytotoxicity in HepG2 cells - 16 hour (AID 1224876); further: nearly all actives have a fitted effect of over 45% in size
In short: (§6)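 HepG2 cells were seeded together with the CellTox Green dye at 600 cells/well, left 5 h at 37 C/5% CO2, then given compounds in DMSO. Fluorescence from dye bound to dead-cell DNA was read repeatedly over 40 h of treatment at 37 C.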

[11] = qHTS RealTime-Glo MT Cell Viability Assay in HepG2 cells - 32 hour (AID 1224877); further: nearly all actives have a fitted effect of over 55% in size
In short: as §1

[12] = A CellTox Green Cytotoxicity Assay to monitor cytotoxicity in HepG2 cells - 24 hour (AID 1224878); further: nearly all actives have a fitted effect of over 45% in size
In short: as §6

[13] = A CellTox Green Cytotoxicity Assay to monitor cytotoxicity in HepG2 cells - 40 hour (AID 1224879); further: nearly all actives have a fitted effect of over 40% in size
In short: as §6

[14] = qHTS RealTime-Glo MT Cell Viability Assay in HEK293 cells - 0 hour (AID 1224880)
In short: as §5

[15] = A CellTox Green Cytotoxicity Assay to monitor cytotoxicity in HEK293 cells - 32 hour (AID 1224881); further: nearly all actives have a fitted effect of over 40% in size
In short: as §3

[16] = A CellTox Green Cytotoxicity Assay to monitor cytotoxicity in HepG2 cells - 0 hour (AID 1224882); further: nearly all actives have a fitted effect of over 35% in size
In short: as §6

[17] = A CellTox Green Cytotoxicity Assay to monitor cytotoxicity in HepG2 cells - 32 hour (AID 1224883); further: nearly all actives have a fitted effect of over 50% in size
In short: as §6

[18] = A CellTox Green Cytotoxicity Assay to monitor cytotoxicity in HEK293 cells - 8 hour (AID 1224884); further: nearly all actives have a fitted effect of over 35% in size
In short: as §3

[19] = qHTS RealTime-Glo MT Cell Viability Assay in HepG2 cells - 16 hour (AID 1224885); further: nearly all actives have a fitted effect of over 50% in size
In short: as §1
On the % scale 0 is the no-effect control and ±100 the full control effect.

C=CCCCC
inactive: outcome [1] | Potency [2] | Potency [3] | outcome [4] | Potency [5] | Potency [6] | outcome [7] | max response [8] 10.8% | Potency [9] | Potency [10] | outcome [11] | Potency [12] | Potency [13] | Potency [14] | Potency [15] | Potency [16] | Potency [17] | Potency [18] | outcome [19]

CCCCCCCCCOC(=O)c1ccccc1C(=O)OCCCCCCCCC
inactive: outcome [1] | Potency [2] | Potency [3] | outcome [4] | Potency [5] | Potency [6] | outcome [7] | max response [8] 2.9% | Potency [9] | Potency [10] | outcome [11] | Potency [12] | Potency [13] | Potency [14] | Potency [15] | Potency [16] | Potency [17] | Potency [18] | outcome [19]

CC(=O)O[C@@H]1CC2CCC1(C)C2(C)C (stereo not given in full)
inactive: outcome [1] | Potency [2] | Potency [3] | outcome [4] | Potency [5] | Potency [6] | outcome [7] | max response [8] 5.83% | Potency [9] | Potency [10] | outcome [11] | Potency [12] | Potency [13] | Potency [14] | Potency [15] | Potency [16] | Potency [17] | Potency [18] | outcome [19]

[O-][n+]1cccc(/C(Cl)=N/OC[C@@H](O)CN2CCCCC2)c1
inactive: outcome [1] | Potency [2] | Potency [3] | outcome [4] | Potency [5] | Potency [6] | outcome [7] | max response [8] 2.14% | Potency [9] | Potency [10] | outcome [11] | Potency [12] | Potency [13] | Potency [14] | Potency [15] | Potency [16] | Potency [17] | Potency [18] | outcome [19]

COCCc1ccccn1
inactive: outcome [1] | Potency [2] | Potency [3] | outcome [4] | Potency [5] | Potency [6] | outcome [7] | max response [8] -3.81% | Potency [9] | Potency [10] | outcome [11] | Potency [12] | Potency [13] | Potency [14] | Potency [15] | Potency [16] | Potency [17] | Potency [18] | outcome [19]

CN(C)CCOC(=O)C(c1ccccc1)C1(O)CCCC1 (stereo not given)
inactive: outcome [1] | Potency [2] | Potency [3] | outcome [4] | Potency [5] | Potency [6] | outcome [7] | max response [8] -2.33% | Potency [9] | Potency [10] | outcome [11] | Potency [12] | Potency [13] | Potency [14] | Potency [15] | Potency [16] | Potency [17] | Potency [18] | outcome [19]

COC(=O)CCCCC(CCSS/C(CCO)=C(\C)N(C=O)Cc1cnc(C)nc1N)SC(C)=O (stereo not given)
inactive: outcome [1] | Potency [2] | Potency [3] | outcome [4] | Potency [5] | Potency [6] | outcome [7] | max response [8] 3.28% | Potency [9] | Potency [10] | outcome [11] | Potency [12] | Potency [13] | Potency [14] | Potency [15] | Potency [16] | Potency [17] | Potency [18] | outcome [19]

CC(=O)C1C(=O)C=C(C)OC1=O (stereo not given)
inactive: outcome [1] | Potency [2] | Potency [3] | outcome [4] | Potency [5] | Potency [6] | outcome [7] | max response [8] 1.99% | Potency [9] | Potency [10] | outcome [11] | Potency [12] | Potency [13] | Potency [14] | Potency [15] | Potency [16] | Potency [17] | Potency [18] | outcome [19]

CCC(C)C(C)=O (stereo not given)
inactive: outcome [1] | Potency [2] | Potency [3] | outcome [4] | Potency [5] | Potency [6] | outcome [7] | max response [8] 0.997% | Potency [9] | Potency [10] | outcome [11] | Potency [12] | Potency [13] | Potency [14] | Potency [15] | Potency [16] | Potency [17] | Potency [18] | outcome [19]

CCNC(=O)NCc1cccc(Cl)c1
inactive: outcome [1] | Potency [2] | Potency [3] | outcome [4] | Potency [5] | Potency [6] | outcome [7] | max response [8] 0.19% | Potency [9] | Potency [10] | outcome [11] | Potency [12] | Potency [13] | Potency [14] | Potency [15] | Potency [16] | Potency [17] | Potency [18] | outcome [19]

COc1ccc2c(c1)c1c3n2CCN(C)C3=NCC1
inactive: outcome [1] | Potency [2] | Potency [3] | outcome [4] | Potency [5] | Potency [6] | outcome [7] | max response [8] 17.6% | Potency [9] | Potency [10] | outcome [11] | Potency [12] | Potency [13] | Potency [14] | Potency [15] | Potency [16] | Potency [17] | Potency [18] | outcome [19]

CNCCS(=O)(=O)O
inactive: outcome [1] | Potency [2] | Potency [3] | outcome [4] | Potency [5] | Potency [6] | outcome [7] | max response [8] 4.21% | Potency [9] | Potency [10] | outcome [11] | Potency [12] | Potency [13] | Potency [14] | Potency [15] | Potency [17] | Potency [18] | outcome [19]

COc1ccc(CCO)cc1
inactive: outcome [1] | Potency [2] | Potency [3] | outcome [4] | Potency [5] | Potency [6] | outcome [7] | max response [8] 21.3% | Potency [9] | Potency [10] | outcome [11] | Potency [12] | Potency [13] | Potency [14] | Potency [15] | Potency [16] | Potency [17] | Potency [18] | outcome [19]

CN(C)CCCCl
inactive: outcome [1] | Potency [2] | Potency [3] | outcome [4] | Potency [5] | Potency [6] | outcome [7] | max response [8] 0.853% | Potency [9] | Potency [10] | outcome [11] | Potency [12] | Potency [13] | Potency [14] | Potency [15] | Potency [16] | Potency [17] | Potency [18] | outcome [19]
